Seven compounds from PubChem BioAssay (Tox21) can be followed below.

Assay [1] in a line: qHTS assay to identify small molecule agonists of the sonic hedgehog signaling (Shh) pathway (AID 1259368).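 Note: NIH/3T3-derived 3T3Gli1-Luc cells carrying a stable Gli1-driven firefly luciferase reporter; series mostly up to about 92 µM; nearly all actives have a fitted effect of over 15% in size.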 Summed up:
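3T3Gli1-Luc (NIH/3T3 clone, stable Gli1-Luc); 4 hr pre-incubation, then cpd in DMSO 24 hr, 37 C/5% CO2; luciferase reagent 30 min RT; luminescence.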
Background: qHTS replaces the single test concentration by a dilution series.

A short description of assay [2]: qHTS assay to identify small molecule antagonists of the sonic hedgehog signaling (Shh) pathway (AID 1259369). Note: nearly all actives have a fitted effect of over 45% in size. Note: potency is the fitted concentration of half-maximal effect. Summed up:
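3T3Gli1-Luc, conditioned-medium-stimulated, 24hr cpd, 37C/5% CO2; Gli1-driven firefly Luc luminescence after 30min RT with luciferase reagent. Cells plated 4hr before cpd.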

A short description of assay [3]: qHTS assay to identify small molecule agonists of the androgen receptor (AR) signaling pathway in the presence of an antagonist - cell viability counter screen (AID 1259379; active = well fitted curve in the direction sought with a large enough effect in the repeat runs; an effect the other way counts as inactive or inconclusive;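 note: MDA-kb2 human breast cancer cells carrying an MMTV luciferase reporter; series mostly up to about 92 µM; nearly all actives have a fitted effect of over 25% in size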). Summed up:
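Cells: MDA-kb2 (MMTV-luc, AR and GR elements), 3,000/well, 5 hr settle. Added: nilutamide 3.0uM final, then compounds (15 conc.). Incubation: 16 hr, 37C, no CO2. Read-out: CellTiter-Fluor, 1 hr, fluorescence.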

Assay [4] in a line: qHTS assay to identify small molecule agonists of the estrogen receptor beta (ER-beta) signaling pathway - cell viability counter screen (AID 1259380; active = well fitted curve in the direction sought with a large enough effect in the repeat runs; an effect the other way counts as inactive or inconclusive; note: nearly all actives have a fitted effect of over 30% in size). Summed up:
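HEK293T ER-beta-UAS-bla; 2% CS-FBS; 6 hr pre-plate, 16 hr cpd at 37C/5% CO2; LiveBLAzer read first, then CellTiter-Glo 30 min RT, luminescence.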

Assay [5] in a line: qHTS assay to identify small molecule antagonists of the estrogen receptor beta (ER-beta) signaling pathway - cell viability counter screen (AID 1259382; active = well fitted curve in the direction sought with a large enough effect in the repeat runs; an effect the other way counts as inactive or inconclusive;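 note: HEK293T cells carrying ER-beta-UAS-bla reporter stimulated with estradiol; series mostly up to about 92 µM; nearly all actives have a fitted effect of over 55% in size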). Summed up: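 Cells: ER-beta-UAS-bla HEK293T, 2,000/well, 2% CS-FBS, 6 hr settle. Cpd + E2 (1nM final), 16 hr, 37C/5% CO2. Bla FRET substrate 2 hr RT, then CellTiter-Glo 30 min RT, luminescence.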
Assay [6] is described as follows: qHTS assay to identify small molecule agonists or antagonists of the thyroid stimulating hormone receptor (TSHR) signaling pathway - wild type cell line counter screen (AID 1259384). A digest of the protocol:
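Wild-type Hek293 cells, 800/well, 18 h at 37C, then compound with Ro20-1724 for 30 min RT. cAMP by HTRF (cAMP-d2/anti-cAMP cryptate), 1 h RT, fluorescence read. 15 concentrations, triplicates.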

Assay [7] has as its target Thyrotropin receptor (Homo sapiens) (UniProt P16473). As to the kind of experiment: qHTS assay to identify small molecule antagonists of the thyroid stimulating hormone receptor (TSHR) signaling pathway (AID 1259385). Note: nearly all actives have a fitted effect of over 20% in size. A digest of the protocol: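 TSHR-HEK293 cells (800/well) plated 18 h, then compounds with Ro20-1724 and TSH at 1.5 ng/mL final, 30 min at room temperature. cAMP quantified by HTRF (cAMP-d2/anti-cAMP-cryptate, 1 h); 15 concentrations in triplicate.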

Assay [8] in a line: qHTS assay to identify small molecule agonists of the estrogen receptor alpha (ER-alpha) signaling pathway in the presence of an antagonist - cell viability counter screen (AID 1259386; active = well fitted curve in the direction sought with a large enough effect in the repeat runs; an effect the other way counts as inactive or inconclusive;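 note: cells exposed to compounds for 22 h at 37 °C before the viability read; nearly all actives have a fitted effect of over 30% in size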; note: potency is the fitted concentration of half-maximal effect). A digest of the protocol: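 VM7Luc4E2, stripped-serum pre-culture 5 d; 24hr plating; +ICI-182,780 10.0nM final; cpds 15 conc, 22hr, 37C/5% CO2; CellTiter-Fluor added at 21hr, fluorescence 1hr later.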

In assay [9] the target is Progesterone receptor (Homo sapiens) (UniProt P06401). As to the kind of experiment: qHTS assay to identify small molecule agonists of the progesterone receptor (PR) signaling pathway (AID 1346784). Note: nearly all actives have a fitted effect of over 30% in size. Note: potency is the fitted concentration of half-maximal effect. Summed up:
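Reporter assay, GripTite PR-UAS-bla HEK 293T cells: 16 hr exposure to DMSO-dissolved compounds at 37C, 5% CO2, in steroid-depleted (2% charcoal-stripped FBS) medium; beta-lactamase measured by FRET fluorescence.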

A short description of assay [10]: qHTS assay to identify small molecule antagonists of the progesterone receptor (PR) signaling pathway - cell viability counter screen (AID 1346798; active = well fitted curve in the direction sought with a large enough effect in the repeat runs; an effect the other way counts as inactive or inconclusive; note: series mostly up to about 92 µM; nearly all actives have a fitted effect of over 50% in size). Summed up:
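In the same plates used for the beta-lactamase readout, cell viability of compound- and R5020-treated PR-UAS-bla HEK293T cells (16 hr, 37C) was assessed by CellTiter-Glo luminescence.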

The nature of assay [11]: qHTS assay to identify small molecule agonists of the progesterone receptor (PR) signaling pathway - cell viability counter screen (AID 1346799). Note: nearly all actives have a fitted effect of over 45% in size. Summed up:
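Multiplexed viability read: CellTiter-Glo luminescence, 30 min RT, following LiveBLAzer FRET measurement on PR-UAS-bla HEK293T cells exposed to compounds 16 hr.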

A short description of assay [12]: qHTS assay to identify small molecule agonists of the TGF-beta/Smad signaling pathway - cell viability counter screen (AID 1346829; active = well fitted curve in the direction sought with a large enough effect in the repeat runs; an effect the other way counts as inactive or inconclusive; note: top concentration of the series differs between compounds; nearly all actives have a fitted effect of over 45% in size). A digest of the protocol:
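HEK 293T SBE-bla line, 5 hr compound exposure at 37 C, multiplexed CellTiter-Glo viability read by luminescence.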

The nature of assay [13]: qHTS assay to identify small molecule agonists of the TGF-beta/Smad signaling pathway (AID 1346859; active = well fitted activation curve with a large enough effect in the signal ratio in the repeat runs, not every such curve was filed as active; the % refers to the signal ratio; note: series mostly up to about 77 µM). A digest of the protocol: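 Screening used HEK 293T SBE-bla cells at 4,000/well. Test agents: 5 hr, 37 C. Detection: FRET substrate, 2 hr RT, then excitation 405 nm with emissions at 460 and 530 nm.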
For assay [14], the target named is Thyrotropin-releasing hormone receptor (Homo sapiens) (UniProt P34981). As to the kind of experiment: qHTS assay to identify small molecule antagonists of the thyrotropin-releasing hormone receptor (TRHR) signaling pathway (AID 1346877; active = well fitted inhibition curve with a large enough effect in the repeat runs, not every such curve was filed as active; note: series mostly up to about 51 µM). A digest of the protocol:
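Intracellular calcium fluorescence, read kinetically every second over 3 min, reports TRH-evoked signalling in HEK293 cells carrying TRHR. Test compounds were added 5 min ahead of a 1 nM TRH challenge.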

In assay [15] the target is Estrogen receptor (Homo sapiens) (UniProt P03372). Briefly: qHTS assay to identify small molecule agonists of the estrogen receptor alpha (ER-alpha) signaling pathway in the presence of an antagonist (AID 1259383). Note: top concentration of the series differs between compounds; nearly all actives have a fitted effect of over 15% in size. Summed up: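 VM7Luc4E2, endog. ER-alpha + 4×ERE-luc; charcoal-stripped FBS, phenol red-free, 5 d; 24hr plating; +10.0nM ICI-182,780 (final); cpds 15 conc, 22hr, 37C/5% CO2; ONE-Glo luminescence.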
Sequence of Estrogen receptor (Homo sapiens) (P03372 whole entry, looked up): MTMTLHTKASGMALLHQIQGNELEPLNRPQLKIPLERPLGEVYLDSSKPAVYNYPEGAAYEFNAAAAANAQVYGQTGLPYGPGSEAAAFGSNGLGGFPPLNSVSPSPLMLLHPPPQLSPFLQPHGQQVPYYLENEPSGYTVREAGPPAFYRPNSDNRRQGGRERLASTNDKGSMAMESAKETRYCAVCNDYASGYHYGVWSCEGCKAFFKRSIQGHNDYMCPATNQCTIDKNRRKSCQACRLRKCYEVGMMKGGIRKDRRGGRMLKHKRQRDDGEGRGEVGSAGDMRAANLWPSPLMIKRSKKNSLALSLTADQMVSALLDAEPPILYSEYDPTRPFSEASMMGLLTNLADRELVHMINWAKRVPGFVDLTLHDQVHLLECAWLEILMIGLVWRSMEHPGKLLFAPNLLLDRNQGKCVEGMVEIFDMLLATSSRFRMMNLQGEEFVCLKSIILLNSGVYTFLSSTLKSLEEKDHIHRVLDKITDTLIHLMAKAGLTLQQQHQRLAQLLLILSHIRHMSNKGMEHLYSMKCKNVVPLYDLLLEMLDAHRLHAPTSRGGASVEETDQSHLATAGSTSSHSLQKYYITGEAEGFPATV

For assay [16], the target named is Progesterone receptor (Homo sapiens) (UniProt P06401). As to the kind of experiment: qHTS assay to identify small molecule antagonists of the progesterone receptor (PR) signaling pathway (AID 1346795; active = well fitted inhibition curve with a large enough effect in the signal ratio in the repeat runs, not every such curve was filed as active; the % refers to the signal ratio). A digest of the protocol:
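Stimulus R5020 at 1 nM final; cells HEK293T PR-UAS-bla; medium with 2% charcoal-stripped FBS; compound exposure 16 hr at 37C, 5% CO2; detection by FRET beta-lactamase substrate, 2 hr, room temperature.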

The target in assay [17] is Androgen receptor (Homo sapiens) (UniProt P10275). Briefly: qHTS assay to identify small molecule agonists of the androgen receptor (AR) signaling pathway in the presence of an antagonist (AID 1259381). Note: nearly all actives have a fitted effect of over 15% in size. Note: potency is the fitted concentration of half-maximal effect. A digest of the protocol: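 MDA-kb2 cells, 3,000/well, rested 5hr at 37C/0% CO2 → nilutamide 3.0uM final or buffer → compounds, 15 conc. → 16hr at 37C → ONE-Glo, 30min RT → luminescence.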
Sequence of Androgen receptor (Homo sapiens) (P10275 whole entry, looked up): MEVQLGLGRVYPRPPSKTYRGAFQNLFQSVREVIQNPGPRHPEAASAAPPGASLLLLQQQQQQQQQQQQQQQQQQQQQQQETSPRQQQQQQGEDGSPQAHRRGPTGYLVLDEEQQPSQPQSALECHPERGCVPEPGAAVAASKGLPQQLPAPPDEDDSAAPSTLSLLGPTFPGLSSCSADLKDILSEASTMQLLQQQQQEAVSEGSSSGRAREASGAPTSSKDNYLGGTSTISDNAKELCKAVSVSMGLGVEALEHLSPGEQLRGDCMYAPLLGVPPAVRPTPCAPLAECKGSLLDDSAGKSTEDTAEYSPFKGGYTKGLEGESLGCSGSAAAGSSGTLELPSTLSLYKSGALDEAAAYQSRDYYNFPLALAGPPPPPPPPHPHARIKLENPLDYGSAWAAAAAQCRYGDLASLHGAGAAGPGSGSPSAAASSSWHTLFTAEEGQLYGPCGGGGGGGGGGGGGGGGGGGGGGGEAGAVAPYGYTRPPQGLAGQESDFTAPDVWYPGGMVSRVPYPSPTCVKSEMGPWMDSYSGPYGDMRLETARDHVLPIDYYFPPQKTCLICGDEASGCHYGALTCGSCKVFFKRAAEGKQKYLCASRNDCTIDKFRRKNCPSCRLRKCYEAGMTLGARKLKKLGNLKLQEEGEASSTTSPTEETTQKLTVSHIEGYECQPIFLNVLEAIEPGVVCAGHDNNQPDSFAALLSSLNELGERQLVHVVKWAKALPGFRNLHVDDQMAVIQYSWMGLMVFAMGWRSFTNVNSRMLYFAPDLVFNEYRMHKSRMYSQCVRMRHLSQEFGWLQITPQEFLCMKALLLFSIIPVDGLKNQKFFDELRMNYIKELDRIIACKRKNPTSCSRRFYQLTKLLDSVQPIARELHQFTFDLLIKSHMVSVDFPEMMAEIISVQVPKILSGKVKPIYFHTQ

A short description of assay [18]: qHTS assay to identify small molecule antagonists of the TGF-beta/Smad signaling pathway - cell viability counter screen (AID 1346824; active = well fitted curve in the direction sought with a large enough effect in the repeat runs; an effect the other way counts as inactive or inconclusive; note: nearly all actives have a fitted effect of over 50% in size). A digest of the protocol: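 SBE-bla HEK 293T cells, incubated overnight, then compound plus 0.25 ng/mL TGF-beta1 (stock added) for 5 hr at 37 C. Viability was read in the same wells by CellTiter-Glo luminescence after 30 min at room temperature.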

Each structure is given as a SMILES string. Where “and” joins values, the source holds several entries; their conditions need not be identical. Identical values can stand only once. Results filed as inconclusive are left out. A structure can be active in one record and inactive in another. Calls of active or inactive are those of the source. Unless noted, calls come from the whole dose curve.

Sequence of Thyrotropin receptor (Homo sapiens) (P16473 whole entry, looked up): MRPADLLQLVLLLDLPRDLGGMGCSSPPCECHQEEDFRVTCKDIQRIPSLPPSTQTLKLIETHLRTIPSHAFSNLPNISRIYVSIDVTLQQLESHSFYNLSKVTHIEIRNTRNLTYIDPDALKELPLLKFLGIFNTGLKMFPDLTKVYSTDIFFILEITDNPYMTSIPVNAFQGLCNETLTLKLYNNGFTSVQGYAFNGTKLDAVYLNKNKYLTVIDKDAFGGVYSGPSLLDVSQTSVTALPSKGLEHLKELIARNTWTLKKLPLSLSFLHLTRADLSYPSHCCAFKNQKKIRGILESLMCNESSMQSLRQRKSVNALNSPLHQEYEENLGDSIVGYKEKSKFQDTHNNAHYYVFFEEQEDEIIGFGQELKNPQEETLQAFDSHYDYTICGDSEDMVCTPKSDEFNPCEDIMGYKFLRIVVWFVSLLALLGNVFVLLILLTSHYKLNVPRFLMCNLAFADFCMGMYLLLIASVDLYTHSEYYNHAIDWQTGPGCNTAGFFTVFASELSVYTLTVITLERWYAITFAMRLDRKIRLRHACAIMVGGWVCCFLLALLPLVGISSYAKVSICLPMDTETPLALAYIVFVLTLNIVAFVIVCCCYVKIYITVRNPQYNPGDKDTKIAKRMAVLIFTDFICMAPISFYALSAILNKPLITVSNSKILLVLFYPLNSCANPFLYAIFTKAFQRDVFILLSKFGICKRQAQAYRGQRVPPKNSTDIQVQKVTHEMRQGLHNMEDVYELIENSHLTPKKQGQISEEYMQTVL
Sequence of Thyrotropin-releasing hormone receptor (Homo sapiens) (P34981 whole entry, looked up): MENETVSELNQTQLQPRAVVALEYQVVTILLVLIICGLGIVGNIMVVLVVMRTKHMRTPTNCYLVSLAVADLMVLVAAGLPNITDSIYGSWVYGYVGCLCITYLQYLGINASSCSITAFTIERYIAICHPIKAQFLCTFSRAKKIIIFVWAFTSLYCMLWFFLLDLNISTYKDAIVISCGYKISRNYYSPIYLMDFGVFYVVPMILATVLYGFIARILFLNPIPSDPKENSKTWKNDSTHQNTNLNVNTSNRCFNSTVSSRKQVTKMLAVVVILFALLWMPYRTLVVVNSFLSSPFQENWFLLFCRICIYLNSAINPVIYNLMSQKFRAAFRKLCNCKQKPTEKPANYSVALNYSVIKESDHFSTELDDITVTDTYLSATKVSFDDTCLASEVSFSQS
Sequence of Progesterone receptor (Homo sapiens) (P06401 whole entry, looked up): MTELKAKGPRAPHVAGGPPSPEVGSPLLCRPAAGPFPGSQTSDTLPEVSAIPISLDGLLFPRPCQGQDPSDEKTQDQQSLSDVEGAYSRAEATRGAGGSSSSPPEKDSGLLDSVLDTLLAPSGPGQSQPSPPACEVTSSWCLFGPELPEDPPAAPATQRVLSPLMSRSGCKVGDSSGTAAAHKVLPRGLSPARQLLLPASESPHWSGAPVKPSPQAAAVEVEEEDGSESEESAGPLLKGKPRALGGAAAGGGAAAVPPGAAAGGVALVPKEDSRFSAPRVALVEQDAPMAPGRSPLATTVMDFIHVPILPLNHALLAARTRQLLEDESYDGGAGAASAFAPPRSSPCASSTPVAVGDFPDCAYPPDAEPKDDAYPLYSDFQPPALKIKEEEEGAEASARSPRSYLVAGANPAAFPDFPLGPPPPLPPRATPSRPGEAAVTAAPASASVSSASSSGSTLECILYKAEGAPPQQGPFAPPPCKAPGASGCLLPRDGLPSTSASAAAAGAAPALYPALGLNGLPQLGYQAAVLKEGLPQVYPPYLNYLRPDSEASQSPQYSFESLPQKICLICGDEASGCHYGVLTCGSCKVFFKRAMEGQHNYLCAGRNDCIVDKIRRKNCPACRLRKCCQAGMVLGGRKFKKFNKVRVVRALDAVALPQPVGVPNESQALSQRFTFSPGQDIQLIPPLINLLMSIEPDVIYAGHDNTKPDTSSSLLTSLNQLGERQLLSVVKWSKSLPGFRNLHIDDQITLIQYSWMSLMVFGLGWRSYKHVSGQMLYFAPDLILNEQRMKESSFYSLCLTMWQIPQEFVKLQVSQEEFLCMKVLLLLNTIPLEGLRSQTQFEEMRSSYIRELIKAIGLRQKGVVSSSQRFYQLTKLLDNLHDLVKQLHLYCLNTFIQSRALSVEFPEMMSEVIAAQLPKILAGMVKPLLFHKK

For `CC1CC(OC(=O)c2ccccc2O)CC(C)(C)C1` (stereo unspecified), the call in [1], in assay [6], in assay [7], in assay [13] and in assay [14] was inactive. The Potency in [2] is 27 µM (active) and inactive. Also, the Potency result in assay [3], in [4], in assay [5], in [8], in assay [9] and in assay [10] was “inactive” throughout. Besides, the Potency entry in assay [11] and in [12] was “inactive” throughout.

In the case of `CC1(C)CC(N=C=O)CC(C)(CN=C=O)C1` (stereo unspecified), the call in assay [1], in [6], in assay [7], in [13] and in assay [14] was inactive. In addition, the Potency entry in [2], in assay [3], in assay [4], in assay [5], in [15] and in [8] was “inactive” throughout. For the same compound, the Potency result in assay [9], in [16], in assay [10], in [11] and in assay [12] was “inactive” in each case.

For the compound `CCCCCCCCCC(=O)O`, the result in assay [1], in assay [6], in assay [7], in [13] and in [14] was inactive. The Potency entry in [2], in assay [3], in assay [4], in [17], in assay [5] and in assay [8] was “inactive” throughout. Moreover, the Potency result in [9], in [16], in assay [10], in assay [11] and in assay [12] was “inactive” each time.

Turning to `O=C(O)c1cc(-c2ccccc2)nc2ccccc12`, the result in [1], in assay [6], in assay [7], in assay [13] and in assay [14] was inactive. Besides, the Potency result in assay [2], in assay [3], in assay [4], in assay [5], in [8] and in assay [16] was “inactive” each time. Further, the Potency result in assay [10], in [11], in assay [18] and in assay [12] was “inactive” in each case. The Potency in [17] was 55.1 µM (active) and inactive; in [9] it was 779 nM (active) and inactive.

As to `O=C1N=C(O)CN1/N=C/c1ccc(-c2ccc([N+](=O)[O-])cc2)o1`, the outcome in assay [1] and in [6] was inactive. Moreover, the Potency entry in assay [2], in [4], in assay [5], in assay [9], in [16] and in assay [10] was “inactive” in each case. Further, in assay [12], the Potency result is “inactive”. Moreover, the Potency in assay [8] is 27.3 µM (active) and 26.6 µM (active).

In the case of `O=c1c(-c2ccc(O)cc2)coc2cc(O)ccc12`, the call in assay [1], in assay [6], in assay [7] and in [13] was inactive. For the same compound, the Potency in [2] was 13.5 µM (active) and 19.3 µM (active). The Potency entry in [3], in [17], in assay [5], in [8], in assay [9] and in assay [16] was “inactive” throughout. In addition, the Potency entry in assay [10], in assay [18] and in assay [12] was “inactive” each time.

Consider `OC[C@@H](O)[C@H](O)[C@H](O)[C@@H](O)CO`, for which the compound was classed as inactive in assay [1], in assay [6], in assay [7] and in [13]. Moreover, the Potency result in assay [2], in assay [3], in assay [4], in [5], in assay [15] and in [8] was “inactive” each time. The Potency result in assay [9], in [16], in assay [10] and in [12] was “inactive” throughout.
